KB-V1 MDR tox: KB-V1 MDR subline cytotoxicity; 400,000 compounds, 3.4% hits; AID 1347076; Potency, µM (series often up to 46.1 µM), usual class: cytotoxic; KB-V1 MDR cells viability, CellTiter-Glo, 72 h; also: potency is read from the fitted curve at half-maximal effect; nearly all actives have a fitted effect of over 60% in size
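Cytotoxicity via CellTiter-Glo luminescence after 72 h compound exposure at 37 degrees C. Cells: drug-selected KB-V1 line, DMEM phenol-red free plus 10% FBS. Compounds tested at multiple concentrations; normalized data fitted to concentration-effect curves.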
HT1080-NT tox: kills 2HG-producing HT-1080-NT fibrosarcoma cells | HT-1080-NT fibrosarcoma viability, CellTiter-Glo ATP luminescence, 48 h | Potency, µM (doses to about 46.1 µM), for inactives: at the highest dose activity, negative = less viability, usual class: cytotoxic | 360,000 compounds, 1.6% hits | AID 686970;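 also: NT is the 2HG producing partner of a matched IDH1 knockdown line; potency is read from the fitted curve at half-maximal effect; 0% = DMSO-treated cells and -100% = media-only wells without cells; nearly all actives have a fitted effect of over 55% in size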
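Viability by CellTiter-Glo luminescence after 48 h compound exposure at 37C of HT-1080-NT cells (750/well, RPMI, 5% FBS). % activity scaled between DMSO wells and medium-only wells, then curve-fitted and categorized by curve class.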
KB-3-1 tox: KB-3-1 parental cell cytotoxicity. AID 1347075. Potency, µM (highest dose often 46.1 µM), usual class: cytotoxic. KB-3-1 viability, CellTiter-Glo ATP luminescence, 72 h. 400,000 compounds, 1.4% hits; also: potency is read from the fitted curve at half-maximal effect; nearly all actives have a fitted effect of over 60% in size
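Cytotoxicity measured as CellTiter-Glo luminescence after 72 h at 37 C. Compound titrations were pinned onto drug-naive KB-3-1 parental adenocarcinoma cells grown in DMEM with 10% FBS, and normalized data fitted to concentration-response curves.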
IL1B secr inh: inhibitors of inflammasome signaling (IL-1 beta secretion); AID 743279; 360,000 compounds, 4.7% hits; activity change, % at 57.5 µM; THP-1 LPS/ATP IL-1B secretion, AlphaLISA, 16 h; hits give low values; in the data active = activity change below about -50%; inconclusive = mostly about -30% to -49%
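THP-1 cells pretreated 1 hr with compounds (up to 57.5 uM final), then stimulated with LPS (250 ng/mL final) plus ATP (1.25 mM final); secreted IL-1B measured by AlphaLISA after 16 hr, decreased signal indicating inhibition.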
HT1080 IDH1KD tx: kills HT-1080 cells with IDH1 knockdown; AID 686971; 360,000 compounds, 2% hits; Potency, µM (series often up to 46.1 µM), for the others: top-dose activity, negative = toxicity, actives largely listed as cytotoxic; HT-1080 IDH1 knockdown viability, ATP luminescence, 48 h;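 also: potency is read from the fitted curve at half-maximal effect; 0% = DMSO wells and -100% = cell-free medium wells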
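Assay cells: HT-1080 with IDH1 knockdown, 750 per well, RPMI/5% FBS. Exposure: 48 h at 37 °C following 2 h pre-incubation. Read: CellTiter-Glo luminescence; fitted concentration-response, curve class assigned.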
An asterisk follows results filed as active; i = inactive; ? = inconclusive; / = not tested or not shown; [ ] = remark or other dose. Shown are actives, neighbours in structure and some others; about 8.8% of the full set was active somewhere. Unless noted, calls follow the shape of the dose curve; as a rule, active = well fitted curve in the direction sought with a large enough effect; inconclusive = small, poorly fitted or top-dose-only effect, or another doubt; inactive = no such curve, though single readings can be large; an effect the other way counts as inactive or inconclusive. Unless noted, % is scaled to controls: 0 for no effect and ±100 for the full control effect.

SMILES | KB-V1 MDR tox | HT1080-NT tox | KB-3-1 tox | IL1B secr inh | HT1080 IDH1KD tx
COc1ccccc1N=c1oc2cc(O)ccc2cc1C(N)=O | ? | 23µM* | ? | ? | ?
COc1ccc(NC(=O)c2ccc(-c3ccc(-c4noc(C)n4)cc3C)cc2)cc1N1CCN(C)CC1 | ? | 8.2µM* | ? | -12 | 23µM*
Cc1ccc(-c2c[n+](CC(=O)c3cccs3)c3n2CCC3)cc1 | ? | -24% | i | ? | -4%
COc1cc2[nH]c3c(N4CCN(c5ccc(Cl)cc5)CC4)ncnc3c2cc1OC | i | ? | i | 22 | ?
COc1ccc(CNC(=O)CSc2nnc3c(n2)[nH]c2ccc(F)cc23)cc1 | i | -18% | i | 1 | 4%
COc1ccc(CC(N)c2csc(NC(=O)c3cccs3)n2)cc1 (configuration not stated) | ? | -27% | i | -19 | -21%
CC(C)Nc1nc(NCCOc2ccccc2)c2sccc2n1 | ? | 26µM* | i | -72* | 23µM*
CCN(CC(=O)Nc1c(F)cccc1F)C(=O)CCCN1C(=O)c2cccc3cccc(c23)C1=O | i | 1% | i | -51* | 0%
O=[N+]([O-])c1ccc(CN2CCCCCC2)cc1 | i | -2% | i | 14 | -10%
O=C(NCCc1csc(-c2ccc(C(F)(F)F)cc2)n1)c1ccc(F)c(F)c1 | 13µM* | / | 23µM* | / | /
CC(C)(C)Nc1c(-c2ccc(O)cc2)nc2ccc(Cl)cn12 | i | 11% | i | 9 | 14%
O=C(c1ccc(F)cc1)N1CCC(c2nc3ccccc3s2)CC1 | ? | / | i | / | /
CC(C)[C@H](NS(=O)(=O)c1ccccc1F)C(=O)OCC(=O)Nc1cccc(S(N)(=O)=O)c1 | i | 4% | i | 19 | 5%
COc1ccc(NC(=O)CSc2nc(O)c(C/C=C/c3ccccc3)c(=O)[nH]2)cc1 | i | / | i | / | /
CC1(C(=O)NS(=O)(=O)c2ccc(C#N)cc2)CCN1C(=O)C1(c2ccc(Cl)cc2)CC1 (configuration not stated) | i | 26% | i | 0 | 16%
COc1cccc(OCC(O)CN2CCC(CN3C(=O)c4cccc5cccc(c45)C3=O)CC2)c1 (configuration not stated) | i | 18µM* | i | -97* | 23µM*
CC(C)n1cc(CN2CCC(C(=O)Nc3ccc(Oc4ccccc4F)cc3)CC2)cn1 | i | ? | ? | -4 | 21µM*
N#CCSc1ncccc1-c1nc2ccccc2[nH]1 | i | -2% | i | 14 | -3%[9.24 µM]
CCC(CO)NS(=O)(=O)c1cc(-c2nn(C)c(=O)c3ccccc23)ccc1C (configuration not stated) | i | -5% | i | 10 | -9%
Cc1[nH]n(-c2ccc([N+](=O)[O-])cc2)c(=O)c1C=NCCN1CCN(C(=O)c2ccc(F)cc2)CC1 | i | 2% | i | 4 | 3%
O=C(NCCOc1nc(N2CCCCC2)nc(N2CCCCC2)n1)Nc1ccccc1 | ? | 2% | i | -63* | -10%
COc1ccc(S(=O)(=O)NC(C)C(=O)Nc2ccccc2C(F)(F)F)cc1 (configuration not stated) | 16µM* | 11% | i | 9 | -11%
CC(C)n1c(NCc2nc3ccccc3n2C)nc2ccccc21 | i | 0% | i | -16 | -6%
CCOC(=O)[C@]12CCCC=C1N(CCC1=CCCCC1)C(=O)[C@H](CC(=O)NCC1CCCCC1)C2 | 15µM* | ? | 16µM* | ? | 23µM*
CC1CCN(C(=O)C2CCN(S(=O)(=O)c3cc(Cl)ccc3Cl)CC2)CC1 | ? | 3% | i | -66* | -1%
SMILES | KB-V1 MDR tox | HT1080-NT tox | KB-3-1 tox | IL1B secr inh | HT1080 IDH1KD tx
CN(C)CCCNC(=O)/C(=C\C=C\c1ccccc1)NC(=O)c1ccc([N+](=O)[O-])cc1 | ? | -7% | i | -57* | ?
Cc1ccsc1C(=O)Nc1ccc2c(c1)OCCO2 | 21µM* | -10% | ? | 36 | -28%
Cc1ccccc1OCC(=O)Nc1ccc2[nH]ncc2c1 | i | 24% | i | -14 | 12%
O=C(COC(=O)C1Cc2ccccc2CN1C(=O)c1ccccc1Cl)Nc1ccc(N2CCOCC2)cc1 (configuration not stated) | 15µM* | -2% | i | 1 | -2%
O=C(N[C@H]1/C=C\[C@@H](O)CCCC1)OCc1ccccc1 | i | 2% | i | -14 | 2%
CC1=CC(C)(C)N(C(=O)CN2C(=O)c3ccccc3C2=O)c2ccccc21 | ? | 10% | i | 1 | 1%
CSc1ncccc1C(=O)Nc1nnc(C2CC2)s1 | i | ? | i | -12 | -1%
CCc1ccc(C(C(=O)NCc2ccc(OC)cc2)N(CCOC)C(=O)Cc2cccs2)cc1 (configuration not stated) | ? | ? | i | -55* | -25%
CSc1ccc(NC(=O)Nc2cccn(Cc3ccccc3F)c2=O)cc1 | i | -1% | ? | -68* | -24%
Cc1ccc(C(=O)NCCSCc2ccc(Cl)cc2Cl)cc1[N+](=O)[O-] | i | -16% | i | -58* | 0%
Cc1ccc(OCCCCCCN2CCNCC2)c(Br)c1 | i | ? | i | -89* | 15µM*
COc1ccc(C(=O)NC2(C(F)(F)F)NC(=O)N(CCCc3ccccc3)C2=O)cc1OC (configuration not stated) | i | ? | i | -68* | -29%
COc1ccc(C[C@H]2CN3C(=NC[C@@H]3Cc3ccc(O)cc3)N2C[C@H](C)NC(=O)c2ccc(C)c(Br)c2)cc1 | i | -15% | ? | ? | -14%
c1ccc(COc2ccc(-c3cc4nc(NCCN5CCOCC5)ccn4n3)cc2)cc1 | i | ? | i | -29 | 18µM*
CC1=C(/C=N/Nc2ccc([N+](=O)[O-])cc2[N+](=O)[O-])C(C)(C)CCC1 | ? | 0% | 16µM* | 11 | -9%
CCn1c(N2CCN(CC(=O)c3ccc(OC)cc3)CC2)nc2ccccc21 | i | -5% | i | -16 | -1%
CCS(=O)(=O)c1nnnn1-c1ccccc1S(C)(=O)=O | i | 18µM* | i | -97* | 13µM*
FC(F)(F)c1cnc(Sc2nc3nccc(-c4ccc(Cl)cc4)n3n2)c(Cl)c1 | i | 15% | i | ? | -2%
NC1(C(=O)O)CSSC1 | 6.5µM* | ? | ? | -77* | ?
Cc1ccc(NC(=O)COc2ccccc2C(N)=O)cc1S(=O)(=O)N1CCCCCC1 | ? | -13% | ? | -55* | -22%

Screening results as filed in PubChem.
